Test results from PubChem BioAssay (EPA / NIEHS).
Records with an inconclusive call do not appear. A structure can be active in one record and inactive in another. Calls of active or inactive are those of the source. The calls were made as follows, unless noted: active = hit-call score of the fitted dose curve at least 0.9, where 1 is the maximum; inactive = score below 0.9.

What was measured:
[1] = biological target: human RAR-related Orphan Receptor gamma (RORg), RORC (gene 6097) (UniProt P51449); experiment: ATG_RORg_TRANS: Attagene TRANS-FACTORIAL HepG2 Assay for human RAR-related Orphan Receptor gamma (RORg) (AID 2283011; active = hit-call score of the fitted dose curve at least 0.9, where 1 is the maximum)
In short: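 Transient MRTU transfection of HepG2 (TRANS format, exogenous NR-Gal4 chimera). 24 h dosing. Total RNA → oligo(dT) RT → PCR → 6-FAM labelling → HpaI cut → CE. Gain vs DMSO.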

[2] = biological target: Retinoic acid receptor RXR-alpha (Homo sapiens) (UniProt P19793); experiment: ATG_RXRa_TRANS: Attagene TRANS-FACTORIAL HepG2 Assay for human Retinoid X Receptor alpha (RXRa) (AID 2283012; active = hit-call score of the fitted dose curve at least 0.9, where 1 is the maximum)
In short: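 Chimeric NR-GAL4 trans-activation in HepG2, 24 h treatment; reporter transcripts quantified by fluorescence on capillary electrophoresis, analysed for upward change from DMSO.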

[3] = biological target: human Vitamin D Receptor (VDR), VDR (gene 7421) (UniProt P11473); experiment: ATG_VDR_TRANS: Attagene TRANS-FACTORIAL HepG2 Assay for human Vitamin D Receptor (VDR) (AID 2283022; active = hit-call score of the fitted dose curve at least 0.9, where 1 is the maximum)
In short: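 RT-PCR/capillary electrophoresis read-out of reporter mRNA induction in transiently transfected HepG2; 24 h dosing; chimeric NR-Gal4 (TRANS format); gain-of-signal fit against DMSO baseline.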

[4] = biological target: human Thyroid Receptor alpha (THRa1), THRA (gene 7067) (UniProt P10827); experiment: ATG_THRa1_TRANS: Attagene TRANS-FACTORIAL HepG2 Assay for human Thyroid Receptor alpha (THRa1) (AID 2283014; active = hit-call score of the fitted dose curve at least 0.9, where 1 is the maximum)
In short: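 Transient HepG2 transfection, NR-Gal4 chimera driving GAL4-UAS reporters; 24 h compound exposure; total RNA, oligo(dT) RT, PCR, fluorescent primer extension, capillary electrophoresis. Upward direction vs DMSO control.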

[5] = biological target: human Retinoid X Receptor beta (RXRb), RXRB (gene 6257) (UniProt P28702); experiment: ATG_RXRb_TRANS: Attagene TRANS-FACTORIAL HepG2 Assay for human Retinoid X Receptor beta (RXRb) (AID 2283013; active = hit-call score of the fitted dose curve at least 0.9, where 1 is the maximum)
In short: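 After a 24 h incubation with test chemical, transfected HepG2 cells carrying NR-Gal4 fusions and GAL4-UAS reporter transcription units yield RNA whose reporter cDNA is FAM-labelled, HpaI-cut and sized by capillary electrophoresis; increases over DMSO are scored.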

[6] = read-out: E-selectin (Homo sapiens) (UniProt P16581); experiment: BSK_3C_Eselectin: BioMAP Diversity Plus: 3C Assay for Eselectin Biomarker Activity (AID 2283015); conditions: primary human endothelial cells (HUVEC); actives raise or lower the signal
In short: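 HUVEC, 3C stimulation; compound exposure 24 h; E-selectin by ELISA; gain- or loss-of-signal fitted bidirectionally vs DMSO baseline.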

[7] = read-out: Interleukin-1 alpha (IL1a), IL1A (gene 3552); experiment: BSK_BE3C_IL1a: BioMAP Diversity Plus: BE3C Assay for Interleukin-1 alpha (IL1a) Biomarker Activity (AID 2283016); conditions: primary human bronchial epithelial cells; actives raise or lower the signal
In short: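 Measured in human lung primary bronchial epithelial cells: IL-1a by ELISA at 24 h after dosing, with bidirectional fitting against DMSO.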

[8] = read-out: Monocyte Chemoattractant Protein-1 (MCP1), CCL2 (gene 6347); experiment: BSK_3C_MCP1: BioMAP Diversity Plus: 3C Assay for Monocyte Chemoattractant Protein-1 (MCP1) Biomarker Activity (AID 2283017); conditions: primary human endothelial cells (HUVEC); actives raise or lower the signal
In short: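 HUVEC, 3C system; 24 h chemical exposure; MCP-1 by ELISA; bidirectional curve fit vs DMSO baseline.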

[9] = read-out: Monocyte Chemoattractant Protein-1 (MCP1), CCL2 (gene 6347); experiment: BSK_4H_MCP1: BioMAP Diversity Plus: 4H Assay for Monocyte Chemoattractant Protein-1 (MCP1) Biomarker Activity (AID 2283018); conditions: primary human endothelial cells (HUVEC); actives raise or lower the signal
In short: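 Primary human umbilical vein endothelium is exposed to chemical for 24 h before MCP-1 is assayed by ELISA. Concentration-response fitted bidirectionally relative to DMSO.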

[10] = read-out: Human Leukocyte Antigen - DR isotype (HLADR), HLA-DRA (gene 3122); experiment: BSK_3C_HLADR: BioMAP Diversity Plus: 3C Assay for Human Leukocyte Antigen - DR isotype (HLADR) Biomarker Activity (AID 2283019); conditions: primary human endothelial cells (HUVEC); actives raise or lower the signal
In short: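 HUVEC, 3C stimulation, 24 h post-dose; HLA-DR by ELISA; bidirectional curve fit vs DMSO baseline; gain or loss of signal scored.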

[11] = read-out: Interleukin-8 (IL8), CXCL8 (gene 3576); experiment: BSK_3C_IL8: BioMAP Diversity Plus: 3C Assay for Interleukin-8 (IL8) Biomarker Activity (AID 2283020); conditions: primary human endothelial cells (HUVEC); actives raise or lower the signal
In short: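 Using DMSO-treated wells as the baseline, bidirectional curve fitting was applied to ELISA-measured IL-8 from human umbilical vein endothelial cultures sampled 24 h after compound addition.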

[12] = read-out: Monokine induced gamma interferon (MIG), CXCL9 (gene 4283); experiment: BSK_3C_MIG: BioMAP Diversity Plus: 3C Assay for Monokine induced gamma interferon (MIG) Biomarker Activity (AID 2283021); conditions: primary human endothelial cells (HUVEC); actives raise or lower the signal
In short: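 ELISA-measured MIG in dosed HUVEC 3C cultures at 24 h, analysed by bidirectional fitting with DMSO defining baseline activity.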

[13] = BSK_3C_SRB: Viability Assessment in the BioMAP Diversity Plus: 3C Assay (AID 2283023); conditions: primary human endothelial cells (HUVEC);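 also: fitted both ways against DMSO so a hit may be signal rise or drop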
In short: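 HUVEC, 24 h post-dose; 10% TCA fix, 0.1% SRB stain, A560 nm. Bidirectional curve fit vs DMSO negative control.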

[14] = read-out: Matrix Metallopeptidase 1 (MMP1), MMP1 (gene 4312); experiment: BSK_BE3C_MMP1: BioMAP Diversity Plus: BE3C Assay for Matrix Metallopeptidase 1 (MMP1) Biomarker Activity (AID 2283024); conditions: primary human bronchial epithelial cells; actives raise or lower the signal
In short: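 In this multiplexed primary-cell system, human bronchial epithelium received chemicals for 24 h before an ELISA for MMP1. Values reflect bidirectional fits normalised to the DMSO baseline.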

[15] = BSK_3C_Vis: BioMAP Diversity Plus: 3C Assay for Morphology Visualization (AID 2283025); conditions: primary human endothelial cells (HUVEC);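 also: fitted both ways so gain or loss versus DMSO counts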;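 as to AC50: light microscopy image of cell morphology used as background control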
In short: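 Light-microscopy morphology readout, 24 h exposure, human primary umbilical vein endothelium; analysed relative to DMSO with bidirectional fitting.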

[16] = read-out: Pselectin, SELP (gene 6403); experiment: BSK_4H_Pselectin: BioMAP Diversity Plus: 4H Assay for Pselectin Biomarker Activity (AID 2283026); conditions: primary human endothelial cells (HUVEC); actives raise or lower the signal
In short: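 Bidirectional fits against DMSO gave the endpoint. Cells: primary human umbilical vein endothelium, chemical-treated for 24 h before ELISA detection of P-selectin.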

[17] = BSK_4H_SRB: Viability Assessment in the BioMAP Diversity Plus: 4H Assay (AID 2283027); conditions: primary human endothelial cells (HUVEC);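 also: cells exposed to compound for 24 h before staining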;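 as to AC50: curves fitted both ways versus DMSO so AC50 may be loss or gain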
In short: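 Cytotoxicity read-out in primary human endothelial cells: after 24 h compound exposure, cells were TCA-fixed (10%), stained with 0.1% SRB and absorbance taken at 560 nm. Values fitted in both directions relative to DMSO.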

[18] = read-out: Thrombomodulin, THBD (gene 7056); experiment: BSK_3C_Thrombomodulin: BioMAP Diversity Plus: 3C Assay for Thrombomodulin Biomarker Activity (AID 2283029); conditions: primary human endothelial cells (HUVEC); actives raise or lower the signal
In short: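 In a multiplexed primary-cell system, human umbilical vein endothelium received chemical and was assayed 24 h later for thrombomodulin by ELISA. Parallel cultures were SRB-stained (0.1% SRB after 10% TCA fixation, read at 560 nm) to flag cytotoxicity.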

[19] = read-out: Urokinase-type plasminogen activator receptor (uPAR), PLAUR (gene 5329); experiment: BSK_4H_uPAR: BioMAP Diversity Plus: 4H Assay for Urokinase-type plasminogen activator receptor (uPAR) Biomarker Activity (AID 2283030); conditions: primary human endothelial cells (HUVEC); actives raise or lower the signal
In short: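 HUVEC, 24 h post-dose; uPAR by ELISA; bidirectional fit vs DMSO baseline.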

Measured: AC50

human Vitamin D Receptor (VDR), VDR (gene 7421), sequence (P11473 whole entry, looked up, the tested form may be a part): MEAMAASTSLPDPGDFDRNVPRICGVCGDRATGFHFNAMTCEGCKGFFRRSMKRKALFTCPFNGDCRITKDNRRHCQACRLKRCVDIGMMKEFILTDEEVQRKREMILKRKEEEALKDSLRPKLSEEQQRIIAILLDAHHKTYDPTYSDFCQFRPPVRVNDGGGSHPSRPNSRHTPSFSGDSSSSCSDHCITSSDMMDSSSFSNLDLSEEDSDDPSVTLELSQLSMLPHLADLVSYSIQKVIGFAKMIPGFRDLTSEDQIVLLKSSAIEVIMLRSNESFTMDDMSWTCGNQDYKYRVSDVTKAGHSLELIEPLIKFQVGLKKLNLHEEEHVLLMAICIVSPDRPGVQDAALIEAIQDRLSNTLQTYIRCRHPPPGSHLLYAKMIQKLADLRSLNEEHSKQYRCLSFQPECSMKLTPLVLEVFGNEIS
human Thyroid Receptor alpha (THRa1), THRA (gene 7067), sequence (P10827 whole entry, looked up, the tested form may be a part): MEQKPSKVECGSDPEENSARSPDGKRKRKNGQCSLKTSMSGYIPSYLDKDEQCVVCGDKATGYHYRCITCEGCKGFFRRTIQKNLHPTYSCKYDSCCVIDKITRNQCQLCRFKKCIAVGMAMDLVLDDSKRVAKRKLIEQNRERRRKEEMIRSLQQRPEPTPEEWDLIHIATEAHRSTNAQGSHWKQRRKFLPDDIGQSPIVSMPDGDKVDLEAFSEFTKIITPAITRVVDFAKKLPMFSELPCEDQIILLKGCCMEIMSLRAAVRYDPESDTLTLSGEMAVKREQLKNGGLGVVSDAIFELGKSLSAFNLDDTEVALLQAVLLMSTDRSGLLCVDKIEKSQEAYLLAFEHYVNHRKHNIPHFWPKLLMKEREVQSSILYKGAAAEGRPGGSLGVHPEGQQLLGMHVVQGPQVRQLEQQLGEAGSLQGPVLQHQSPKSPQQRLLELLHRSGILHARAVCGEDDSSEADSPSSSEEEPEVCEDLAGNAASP
human Retinoid X Receptor beta (RXRb), RXRB (gene 6257), sequence (P28702 whole entry, looked up, the tested form may be a part): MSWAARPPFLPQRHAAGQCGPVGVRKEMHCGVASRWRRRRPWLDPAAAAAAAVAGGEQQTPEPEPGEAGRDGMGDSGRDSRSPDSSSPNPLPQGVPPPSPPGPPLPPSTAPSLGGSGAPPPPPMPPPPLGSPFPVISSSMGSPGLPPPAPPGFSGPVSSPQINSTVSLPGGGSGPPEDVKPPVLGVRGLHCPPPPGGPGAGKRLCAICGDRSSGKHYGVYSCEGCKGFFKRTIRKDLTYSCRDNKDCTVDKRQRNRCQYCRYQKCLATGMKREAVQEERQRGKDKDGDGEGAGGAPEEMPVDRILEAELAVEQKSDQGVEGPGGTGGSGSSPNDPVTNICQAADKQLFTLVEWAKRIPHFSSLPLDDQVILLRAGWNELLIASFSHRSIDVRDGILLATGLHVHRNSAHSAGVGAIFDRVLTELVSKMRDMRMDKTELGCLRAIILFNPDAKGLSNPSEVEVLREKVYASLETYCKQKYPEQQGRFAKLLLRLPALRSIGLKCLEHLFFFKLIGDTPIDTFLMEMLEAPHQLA
Retinoic acid receptor RXR-alpha (Homo sapiens), sequence (P19793 whole entry, looked up, the tested form may be a part): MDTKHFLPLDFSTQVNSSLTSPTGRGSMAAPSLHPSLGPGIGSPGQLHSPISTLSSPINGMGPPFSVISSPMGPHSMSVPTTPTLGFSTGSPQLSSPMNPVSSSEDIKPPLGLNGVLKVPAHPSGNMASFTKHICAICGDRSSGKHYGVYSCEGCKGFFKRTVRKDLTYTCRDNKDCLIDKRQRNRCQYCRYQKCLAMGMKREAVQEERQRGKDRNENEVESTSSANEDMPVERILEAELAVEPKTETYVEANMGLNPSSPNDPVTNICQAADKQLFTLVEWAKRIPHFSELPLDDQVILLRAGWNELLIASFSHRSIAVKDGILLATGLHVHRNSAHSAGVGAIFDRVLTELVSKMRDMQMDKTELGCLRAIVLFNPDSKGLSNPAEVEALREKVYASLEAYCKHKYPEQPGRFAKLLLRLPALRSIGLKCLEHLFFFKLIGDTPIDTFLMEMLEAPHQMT
human RAR-related Orphan Receptor gamma (RORg), RORC (gene 6097), sequence (P51449 whole entry, looked up, the tested form may be a part): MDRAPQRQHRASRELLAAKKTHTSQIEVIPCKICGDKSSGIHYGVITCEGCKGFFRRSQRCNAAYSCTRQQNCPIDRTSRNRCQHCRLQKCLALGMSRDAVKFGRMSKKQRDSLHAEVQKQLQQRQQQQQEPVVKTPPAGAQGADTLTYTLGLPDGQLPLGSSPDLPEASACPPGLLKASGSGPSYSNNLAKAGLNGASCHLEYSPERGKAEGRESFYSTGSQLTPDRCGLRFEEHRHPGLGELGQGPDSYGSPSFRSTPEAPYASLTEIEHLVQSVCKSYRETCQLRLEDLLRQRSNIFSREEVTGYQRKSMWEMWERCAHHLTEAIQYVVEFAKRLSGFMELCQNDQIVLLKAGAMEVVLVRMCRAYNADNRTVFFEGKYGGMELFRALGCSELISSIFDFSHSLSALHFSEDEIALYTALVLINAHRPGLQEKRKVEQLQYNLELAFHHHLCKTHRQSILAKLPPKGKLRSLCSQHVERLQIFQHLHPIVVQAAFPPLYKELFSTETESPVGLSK
E-selectin (Homo sapiens), sequence (P16581 whole entry, looked up): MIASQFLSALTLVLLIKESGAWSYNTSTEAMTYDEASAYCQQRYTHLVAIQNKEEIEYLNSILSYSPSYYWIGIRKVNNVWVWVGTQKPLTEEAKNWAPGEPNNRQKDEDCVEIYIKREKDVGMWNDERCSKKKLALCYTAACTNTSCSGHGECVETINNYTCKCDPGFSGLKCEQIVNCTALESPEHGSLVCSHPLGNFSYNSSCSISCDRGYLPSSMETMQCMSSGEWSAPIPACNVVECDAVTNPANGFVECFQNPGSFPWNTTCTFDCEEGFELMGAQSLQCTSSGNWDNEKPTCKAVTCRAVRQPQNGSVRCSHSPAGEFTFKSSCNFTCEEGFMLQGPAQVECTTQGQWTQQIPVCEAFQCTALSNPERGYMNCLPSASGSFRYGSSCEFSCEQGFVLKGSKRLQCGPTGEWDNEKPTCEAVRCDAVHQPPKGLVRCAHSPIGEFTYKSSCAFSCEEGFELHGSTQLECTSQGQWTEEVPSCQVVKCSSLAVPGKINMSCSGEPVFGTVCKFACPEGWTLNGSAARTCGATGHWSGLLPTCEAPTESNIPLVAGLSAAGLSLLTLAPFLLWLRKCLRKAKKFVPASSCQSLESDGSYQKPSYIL

CCCC(=O)OCCC(C)CCC=C(C)C (stereo not drawn)
inactive: [1] | [2] | [3]

Cc1c(N(C)C)c(=O)n(-c2ccccc2)n1C
inactive: [1] | [2] | [4] | [3]

Cc1ccc(C(C)C)cc1O
active: [5] 100 µM
inactive: [1]

CCc1c(C)cc(N)c(CC)c1N
inactive: [1] | [2] | [4] | [6] | [7] | [8] | [9] | [10] | [11] | [12] | [13] | [14] | [15] | [16] | [17] | [18] | [19]

CCCCCCCCCCCCSC
active: [5] 100 µM
inactive: [1] | [4]

COc1ccc(OC)c(OC)c1
inactive: [1] | [2] | [4] | [3]

CC1CCC(C(C)(C)O)CC1 (stereo not drawn)
inactive: [1] | [5]

CC(C)C(C)(C)C(C)(C)C(C)(C)S
inactive: [1] | [5]

O=Cc1ccc(Cl)c([N+](=O)[O-])c1
inactive: [1] | [2] | [4] | [3]

CC1CCC2CC1C2(C)C (stereo not drawn)
inactive: [1] | [5]

Nc1cc(Cl)c(O)c(Cl)c1
inactive: [1] | [2] | [4] | [3]

Cc1ccc(C(=O)O)o1
inactive: [1] | [5] | [4]

Nc1cc(N)cc(C(=O)O)c1
inactive: [1] | [2] | [4]

COc1ccc(Cl)cc1C
inactive: [1] | [2] | [4] | [3]

CCC(=O)OCc1ccccc1
inactive: [1] | [2] | [4] | [6] | [7] | [8] | [9] | [10] | [11] | [12] | [3] | [13] | [14] | [16] | [17] | [18] | [19]

OC1OC[C@@H](O)[C@H](O)[C@H]1O (stereo partly drawn)
inactive: [1] | [2] | [6] | [7] | [8] | [9] | [10] | [11] | [12] | [13] | [14] | [16] | [17] | [18] | [19]
active: [11] 5.39 µM

NCCOCCO
inactive: [1] | [2] | [4]

CCCCCCCCCCCCN
inactive: [1] | [5]

O=C(O)c1cccc([N+](=O)[O-])c1
inactive: [1] | [2] | [4]

CC1=CCC(O)(C(C)C)CC1 (stereo not drawn)
inactive: [1] | [2] | [4] | [3]

O=C(O)CCSCCC(=O)O
inactive: [1] | [5]

CC(=O)Nc1ccc(C)cc1C
inactive: [1] | [2] | [4] | [3]

CCCCCC(=O)OCCc1ccccc1
inactive: [1] | [5] | [4]

O=c1oc(=O)c2cc3c(=O)oc(=O)c3cc12
inactive: [1] | [2] | [3]

CC[Si](OC(C)=O)(OC(C)=O)OC(C)=O
inactive: [1] | [6] | [7] | [8] | [9] | [10] | [11] | [12] | [3] | [13] | [14] | [16] | [17] | [18] | [19]

Nc1cc([N+](=O)[O-])ccc1Cl
inactive: [1] | [5] | [6] | [7] | [8] | [9] | [10] | [11] | [12] | [3] | [13] | [14] | [15] | [16] | [17] | [18] | [19]

Cc1ccc(O)c(C(C)(C)C)c1
active: [6] 25.5 µM | [7] 29.6 µM | [8] 27.6 µM | [9] 24.9 µM | [10] 29.8 µM | [11] 36.5 µM | [13] 25 µM | [14] 28.3 µM | [15] 13.4 µM | [16] 34.3 µM | [17] 33.5 µM | [18] 30.8 µM | [19] 28.2 µM
inactive: [1] | [12]

C=CC(=O)OCC(O)COc1ccccc1 (stereo not drawn)
inactive: [1] | [5] | [3]

c1ccc2c(c1)c1cccc3ccc4cccc2c4c31
inactive: [1] | [4] | [6] | [7] | [8] | [9] | [11] | [12] | [13] | [14] | [15] | [16] | [17] | [18] | [19]
active: [5] 10.2 µM | [10] 0.206 µM

C=C[C@@H](C)CCC=C(C)C
inactive: [1] | [4] | [3]

ClCCCl
inactive: [1] | [3]

CC(=O)OCc1ccc2c(c1)OCO2
inactive: [1] | [5] | [3]

O=C1C(c2[nH]c3ccc(S(=O)(=O)O)cc3c2O)=Nc2ccc(S(=O)(=O)O)cc21
inactive: [1] | [4] | [3]

CC(C)OP(=O)(CP(=O)(OC(C)C)OC(C)C)OC(C)C
inactive: [1] | [5] | [4] | [3]

CC(C)CCCCCCCOC(=O)c1ccc(C(=O)OCCCCCCCC(C)C)c(C(=O)OCCCCCCCC(C)C)c1
inactive: [1] | [3]
